These results are taken from PubChem BioAssay AID736 (The Scripps Research Institute Molecular Screening Center, 2007).

Each structure is given as a SMILES string. Screen size: about 97,000 compounds; about 210 (0.22%) were called active. The list comes from a sample in which actives are over-represented; it also holds similar structures and randomly drawn compounds. Values without a mark were called inactive. No stated cut-off is given here; in the data, active means inhibition above about 45%; inactive means the rest.

For this assay, the target named is Sphingosine 1-phosphate receptor 2 (Homo sapiens) (UniProt O95136). Put plainly: human S1P2 receptor antagonists, primary screen, cell-based (AID 736).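 Further: CRE beta-lactamase reporter cells expressing human S1P2 stimulated with S1P; 0% = agonist at EC80 alone and 100% = agonist plus reference antagonist.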 To be noted: cell-based S1P2 antagonist assay, at 5 µM, stronger effect = higher value.
Chain of Sphingosine 1-phosphate receptor 2 (Homo sapiens) (O95136 whole entry, looked up): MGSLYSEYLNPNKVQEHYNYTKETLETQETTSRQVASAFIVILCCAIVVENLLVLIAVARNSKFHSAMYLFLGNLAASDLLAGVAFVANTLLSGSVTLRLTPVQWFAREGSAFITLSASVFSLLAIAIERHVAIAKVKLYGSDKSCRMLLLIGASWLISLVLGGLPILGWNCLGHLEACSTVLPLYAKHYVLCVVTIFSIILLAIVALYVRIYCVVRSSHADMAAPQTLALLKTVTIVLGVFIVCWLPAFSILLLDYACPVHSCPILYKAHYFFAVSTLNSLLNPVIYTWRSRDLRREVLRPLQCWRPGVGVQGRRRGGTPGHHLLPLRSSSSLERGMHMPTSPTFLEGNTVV
Broadly, the inhibition is the change of the read-out against control, counted positive when it falls. For `CCC(C)NC(=O)c1ccccc1NC(=O)c1ccccc1N(C)S(C)(=O)=O` (stereo not given), the inhibition was -10.9%.

For `Cc1cccc(NC(=O)Cn2cc(C(=O)c3ccco3)c3ccccc32)c1`, the inhibition was 16.7%.

As for `CCCSC(=S)NC1CCS(=O)(=O)C1` (stereo not given), the inhibition was 15.8%.

Turning to `Cn1nc(C(F)(F)F)c2cc(NC(=O)OCC(C)(C)C)sc21`, the inhibition was -6.24%.

For `Cc1cccc(C)c1OC(=O)CSc1nnc(-c2ccccc2)o1`, the inhibition was -20%.

For the compound `Cc1nnc(SCc2nc3ccccc3nc2C)s1`, the inhibition was -20.9%.

For the compound `COc1ccc(-n2c(C)csc2=S)cc1`, the inhibition was -2.06%.

`CC(NC(=O)C1CCC(CNc2c(N3CCOCC3)c(=O)c2=O)CC1)c1ccccc1` (stereo not given): the inhibition is 4.51%.

For `Cc1ccc(S(=O)(=O)c2ccc(Oc3ccccc3)cc2)cc1`, the inhibition was -7.17%.

Take `CCn1c(SCc2ccc(C)cc2)nnc1-c1nn(-c2ccccc2)ccc1=O`: the inhibition is 7.22%.

With `CCOc1c(Br)cc(/C=C2\C(=O)N(CCC#N)N=C2C)cc1OC`, the inhibition is -33.3%.

Turning to `O=C1C(Cl)=C(N2CCOCC2)C(=O)N1c1ccccc1`, the inhibition is 11.4%.

Regarding `CC(N=Cc1nc(-c2ccccc2)oc1O)c1ccccc1` (stereo not given), the inhibition is -15.5%.

For the compound `O=C(CCS(=O)(=O)c1cccc2nsnc12)N1CCN(c2ccccc2F)CC1`, the inhibition was 11.1%.

Take `O=C(O)C1CCN(C(=O)OCc2ccccc2)CC1`: the inhibition is 9.58%.

Consider `CSc1nc(N(C)NC(=O)c2cccc(C)c2)c2ccccc2n1`, for which the inhibition was 5.9%.

For `CCc1nnc(NC(=O)CSc2nc3ccccc3c(=O)n2CCCOC)s1`, the inhibition is 2.95%.

On to `Cc1cc(O)cc(O)c1C(=O)Cc1cnn(-c2ccccc2)c1`, for which the inhibition was -8.95%.

As for `Cc1[nH]n(-c2ccc(Cl)cc2)c(=O)c1/C=N/n1c(C)nc2ccccc2c1=O`, the inhibition is 2.28%.

On to `CCCCCCC(=O)Nc1nc(C)c(-c2csc(Nc3cc(Cl)ccc3OC)n2)s1`, for which the inhibition is 8.39%.

As for `Cc1noc(COc2ccccc2OCc2onc(C)c2Cl)c1Cl`, the inhibition was -6.44%.

In the case of `CC(C)NC(=O)NC(=O)COC(=O)c1ccc(NC(=O)CC#N)cc1`, the inhibition was -12.5%.

With `CC(=O)NNc1cc(=O)c2c(=O)n(C)c(=O)n(C)c2[nH]1`, the inhibition is 22.2%.

For the compound `CCOc1ccc(-n2c(N)c(C(=O)NCC3CCCO3)sc2=S)cc1` (stereo not given), the inhibition was 1.44%.

For `CCN(CC)S(=O)(=O)c1cc([N+](=O)[O-])ccc1NNC(=O)Nc1ccccc1`, the inhibition is -2.47%.

On to `COC(=O)CSc1nc(C)c2ccc(OC)cc2n1`, for which the inhibition is 7.81%.

Regarding `Cn1nc([N+](=O)[O-])nc1Sc1ccc(C(C)(C)C)cc1`, the inhibition was 1.08%.

Consider `O=C1c2ccccc2C(=O)N1CCC(c1ccccc1)c1ccco1` (stereo not given), for which the inhibition is 11.1%.

For `CC1(C)C2CCC13CS(=O)(=O)NC3C2` (stereo not given), the inhibition was 2.66%.

For `c1ccc(CC2CCN(c3nc4ccccc4n4cnnc34)CC2)cc1`, the inhibition is -5.6%.

`Cc1nn(C)cc1/C=N/NC(=O)c1sc2ccccc2c1Cl`: the inhibition is -19.2%.

For `O=C1c2ccccc2NC(c2ccc(-c3cccc(Cl)c3)o2)N1O` (stereo not given), the inhibition was 9.34%.

For `O=C(Nc1ccc2c(c1)OCCO2)c1ccc(Cl)c(S(=O)(=O)N2CCCCC2)c1`, the inhibition is -2.73%.

As to `Cc1ccc(CN(C(=O)c2sc3ccccc3c2Cl)C2CCS(=O)(=O)C2)cc1` (stereo not given), the inhibition was 15.7%.

`Cc1cc2nc(SCCN3CCOCC3)[nH]c2cc1C`: the inhibition was 6.34%.

For `COc1ccc(NC(=O)/C(Cl)=C(/Cl)S(=O)Cc2ccc(C)cc2)cn1` (stereo not given), the inhibition is 98.7% (active).

Take `COc1ccc(N(CC(=O)N/N=C/c2cccc3c2OCCO3)S(=O)(=O)c2ccc(NC(C)=O)cc2)cc1`: the inhibition is 10.2%.

With `O=C(NCN1CCN(CCO)CC1)c1cnccn1`, the inhibition was 4.69%.

In the case of `Cc1nn(-c2ccccc2)c(Cl)c1C(=O)Nc1ccccc1`, the inhibition was -0.13%.

On to `COC(=O)C(NC(=O)c1ccc(OC)cc1)(Nc1ncc(S(=O)(=O)c2ccc([N+](=O)[O-])cc2)s1)C(F)(F)F` (stereo not given), for which the inhibition was 19.9%.

As for `Cc1nc2ccccc2cc1OCc1ccc(F)cc1`, the inhibition is 56.8% (active).

As for `CCOc1cccc(C(=O)Nc2nnc(-c3cccs3)s2)c1`, the inhibition was -13.1%.

With `Cc1nn(C(C)CC(=O)O)c(C)c1C` (stereo not given), the inhibition is -0.29%.

As for `O=C(/C=C/c1ccc(Cl)cc1Cl)c1cccnc1`, the inhibition is -15.8%.

In the case of `CC(C)C(NC(=O)c1ccc(Cl)cc1)C(=O)O` (stereo not given), the inhibition was 18.8%.

`COc1ccc(/C=C(\NC(=O)c2ccc(OC)c(OC)c2)C(=O)NCCc2c[nH]c3ccccc23)cc1`: the inhibition is 8.6%.

As for `O=C(O)c1cccnc1NC1CCCC1`, the inhibition is -6.46%.

For the compound `COc1ccc(C(=O)Nc2nc(-c3ccc(S(=O)(=O)N4CCOCC4)cc3)cs2)cc1`, the inhibition is 19.7%.

Regarding `COc1cccc(N2CCN(C3CC(=O)N(c4ccc(Cl)cc4)C3=O)CC2)c1` (stereo not given), the inhibition is -1.94%.

Regarding `CCN1CCCC1CNc1ncnc2c1[nH]c1ccc(F)cc12` (stereo not given), the inhibition was -0.72%.

Take `O=C(NNC(=O)c1cccnc1)Nc1ccccc1`: the inhibition is 8.67%.

Turning to `N=c1oc2ccccc2cc1C(=O)N/N=C/c1ccccc1`, the inhibition is 10.7%.

As for `CCOc1cc(-c2cc(-c3ccc(OC)cc3)nc(N)c2C#N)ccc1O`, the inhibition was -25.8%.

For `CS(=O)(=O)Nc1cccc(C2=NN(S(=O)(=O)c3ccccc3)C(c3cccs3)C2)c1` (stereo not given), the inhibition was 21.1%.

Take `Cc1ccc(C(=O)/C=C/c2c(C)nn(-c3ccccc3)c2Cl)cc1`: the inhibition was -1.65%.

Take `Cc1c(C=O)c2ccccn2c1C(=O)c1ccncc1`: the inhibition is -13%.

Regarding `Cc1cc(=O)[nH]c(SCc2cccc(F)c2)n1`, the inhibition is -28.1%.

`COc1ccccc1NC(=O)/C=C/C(N)=O`: the inhibition was -12.8%.

Regarding `COc1ccc(OC)c(NC(=O)c2cnn(-c3ccccc3Cl)c2NC(=O)c2ccco2)c1`, the inhibition is -6.97%.

Regarding `O=C1Cc2ccccc2Sc2ccc(Cl)cc21`, the inhibition is 1.39%.

With `O=c1cc(CN2CCN(c3cccc(Cl)c3)CC2)c2cc3c(cc2o1)CCCC3`, the inhibition is 2.36%.

For the compound `CCN(c1ccccc1)S(=O)(=O)c1ccc(C(=O)Nc2nccs2)cc1`, the inhibition was -3.2%.

Consider `N=c1c2c(-c3ccccc3)c(-c3ccccc3)oc2ncn1Cc1ccco1`, for which the inhibition was 2.42%.

As for `ONC(=Nc1ccccc1)c1ccccc1Cl`, the inhibition is -2.09%.

Turning to `CCOC(=O)c1ccccc1NS(=O)(=O)c1ccc(OC)cc1`, the inhibition was -9.6%.

For `c1cnc(Nc2nc(-c3ccc4ccccc4c3)cs2)nc1`, the inhibition was 10.4%.

Turning to `Cc1csc(OCC(=O)Nc2ccc(C)c(C)c2)n1`, the inhibition is 6.53%.

Take `Cc1cc(C)cc(OCC(=O)Nc2nc3ccc([N+](=O)[O-])cc3s2)c1`: the inhibition is 4.48%.

On to `Cc1ccc(N(Cc2ccc(C(=O)Nc3ccccc3C(=O)NCc3ccco3)cc2)S(C)(=O)=O)cc1C`, for which the inhibition was 29.7%.

Regarding `COCCn1c(C)cc(C2=NNC(=Nc3ccc(F)cc3)SC2)c1C`, the inhibition was 8.96%.

Turning to `CC1CCN(CC(=O)c2c[nH]c3ccccc23)CC1`, the inhibition is 12.6%.

Turning to `CC1CC(C)CN(CC(=O)N2c3ccccc3CCc3ccccc32)C1` (stereo not given), the inhibition was 3.76%.

In the case of `CCN(CC)CCn1c2ccc(Cl)cc2c2nc(C)sc21`, the inhibition is -30.3%.

For `O=C(CCNS(=O)(=O)c1ccccc1C(F)(F)F)NCc1ccc2c(c1)OCO2`, the inhibition was -42.1%.

In the case of `Cc1cc(C)c([N+](=O)[O-])cc1-c1ccc(/C=N/NC(=O)c2nonc2N)o1`, the inhibition was -20.8%.

For `COc1ccc(C(=O)Cc2cnn(-c3ccccc3)c2)c(O)c1`, the inhibition is -22.1%.

On to `O=C(Nc1ccc(Cl)cc1)c1ccsn1`, for which the inhibition is 11.1%.

As to `CCOC(=O)c1cc(C#N)c(N2CCCCC2)nc1-c1ccccc1`, the inhibition is 1.48%.

`COc1cc(/C=C(/NC(=O)c2ccccc2)C(=O)Nc2cccc(O)c2)c([N+](=O)[O-])cc1OC`: the inhibition was -3.81%.

Consider `Cc1cc(C=O)c(C)n1-c1ccc(NC2CCCCC2)c([N+](=O)[O-])c1`, for which the inhibition is 4.51%.

For `Cc1cc2cc3c(N)[nH]nc3nc2cc1C`, the inhibition is 6.72%.

Regarding `Cc1nnsc1S(=O)(=O)Cc1ccccc1Cl`, the inhibition is 6.79%.

Take `CC(=O)Oc1ccc(C(C)=O)c2c1OCCO2`: the inhibition is -13%.

As for `COc1ccc(N2CCN(Cc3ccc(Br)s3)CC2)cc1`, the inhibition is -19.3%.

On to `O=C1COc2ccc(NC(=O)N3CCN(c4ccc(F)cc4)CC3)cc2N1`, for which the inhibition is 9.28%.

Regarding `Cc1cc(N2CCN(Cc3ccc4c(c3)OCO4)CC2)n2ncnc2n1`, the inhibition is 13.4%.

For `CCCCOC(=O)Cn1c(=O)n(CC(=O)OCCCC)c2cc(C)ccc21`, the inhibition was -1.39%.

With `O=C(Nc1nccs1)c1cc(S(=O)(=O)N2CCOCC2)c(Cl)cc1Cl`, the inhibition is 0.95%.

With `CCOC(=O)c1sc(NC(=O)CSc2nc(C)cc(C(F)(F)F)n2)c(C#N)c1C`, the inhibition was -9.87%.

Take `Cc1ccc(N2CCN(/N=C/c3cccs3)CC2)cc1`: the inhibition is 22.6%.

`Cc1ccc(S(=O)(=O)NCCSC(C)(C)C)cc1`: the inhibition was -2.88%.

For `CCc1ccc(C2C(C#N)=C(N)Oc3n[nH]c(CC(=O)OC)c32)cc1` (stereo not given), the inhibition is -30.6%.

Regarding `CC(=O)NS(=O)(=O)c1ccc(NC(=S)NC(=O)C(C)(C)C)cc1`, the inhibition is 1.69%.

For `O=C(Nc1nccs1)C1CCN(S(=O)(=O)c2ccc(Cl)c(C(F)(F)F)c2)CC1`, the inhibition is 13.1%.

For `O=C(NCC1CCCO1)c1ccc2ccccc2n1` (stereo not given), the inhibition is -13.9%.

As to `COc1cc(N2CCCC2)c(OC)cc1/C=C(/C#N)c1cccc(Br)c1`, the inhibition is -9.11%.

Turning to `Cc1ccc(S/C(=N\S(=O)(=O)c2ccc(Cl)cc2)c2ccccc2)cc1`, the inhibition is -10.2%.

For `COC(=O)CN(C(=S)Nc1ccc(Cl)cc1)C1CC(=O)N(c2ccc(OC)cc2)C1=O` (stereo not given), the inhibition is 54.6% (active).

`O=C(Nc1nnc(CCOCCOCCc2nnc(NC(=O)c3ccco3)s2)s1)c1ccco1`: the inhibition is 0.16%.

As to `CC1=C/C(=N\OS(=O)(=O)c2ccccc2)C=CC1=O`, the inhibition was 82.9% (active).
